Here are results for 14 molecules from PubChem BioAssay (NCI).

Test in all cases: NCI-60 one-dose screen, 48 h (100 = growth as untreated, 0 = no growth, -100 = all killed)
What all share (conditions): 10 µM

The subject of assay [1] is RPMI-8226 leukemia.
For assay [2], the system named is OVCAR-8 ovarian.
Assay [3] has as its system OVCAR-5 ovarian.
The test system of assay [4] is OVCAR-4 ovarian.
Assay [5] relates to SK-OV-3 ovarian.
For assay [6], the system named is IGROV1 ovarian.
Assay [7] relates to OVCAR-3 ovarian.
The subject of assay [8] is HS 578T breast.
For assay [9], the system named is NCI/ADR-RES ovarian.
Assay [10] concerns T-47D breast.

Compounds without any hit were thinned out: in the full panel of roughly 83,000, 20% have a hit.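 Step 1: grow cells in 96-well plates. Step 2: add test compound at a single concentration. Step 3: incubate 48 h. Step 4: record percent growth.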 Unmarked numbers belong to inactive results. Active and inactive are the calls of the source. How the source made its calls: active means growth percent below 10; inactive means the rest.

Consider `O=C(Nc1ccc(OS(=O)(=O)c2ccccc2)cc1)C12CC3CC(CC(C3)C1)C2`, for which the growth in [1] is 18.8%; in assay [2] it was 63%; in assay [3] it was 68%; in assay [4] it was 58.9%; in [5], 74%; in [6], 75.1%. The growth in [7] is 63.9%; in [8], 63.1%; in [9], 52.5%; in assay [10], 27%.
For `c1ccc(C(NC2CC3CCC2C3)c2ccccc2)cc1` (stereo not given), the growth is 96.2% in [1]; 105% in [2]; 101% in assay [3]; 108% in assay [4]; 95.9% in assay [5]; 109% in [6]. In addition, the growth in [7] was 114%; in [8], 111%; in [9], 103%; in [10] it was 99.9%.
For the molecule `CC(=O)c1cc(Br)ccc1O`, the growth is 105% in assay [1]; 112% in [2]; 92.3% in assay [3]; 105% in assay [4]; 126% in assay [5]; 136% in assay [6]. The growth in assay [7] is 118%; in assay [8], 108%; in assay [9], 107%; in assay [10] it was 114%.
Take `COc1ccc(-c2nsc3c2NC(=O)CC3c2ccc(F)cc2)cc1` (stereo not given): the growth in [1] was 39.6%; in assay [2], 46.1%; in assay [3], 40.3%; in assay [4] it was 90.8%; in [5] it was 35.2%; in assay [6] it was 56.2%. The growth in assay [7] is 23.9%; in [8], 66.6%; in assay [9] it was 5.04% (active); in assay [10], 22.2%.
On to `CCCCCCc1cc(N=Nc2ccc(S(=O)(=O)Nc3cc(C)nc(C)n3)cc2)c(O)cc1O`, for which the growth in assay [1] is 95.5%; in assay [2], 99.7%; in [3] it was 113%; in assay [4], 108%; in [5], 101%; in assay [6], 96.2%. The growth is 109% in assay [7], 110% in assay [8], 99.9% in assay [9] and 93.9% in assay [10].
On to `N#Cc1ncc(Br)c(NC2CCCCCC2)n1`, for which the growth in assay [1] is 93.4%; in [2], 89.8%; in assay [3] it was 99.9%; in assay [4] it was 91.3%; in [5], 99.1%; in assay [6], 104%. The growth is 119% in assay [7], 107% in assay [8], 106% in assay [9] and 90.8% in assay [10].
Turning to `COc1ccc(Nc2ncnc3c2c(SC)nn3-c2ccccc2)cc1`, the growth is 85.3% in assay [1]; 98% in assay [2]; 96.7% in assay [3]; 73.3% in assay [4]; 109% in [5]; 88.4% in assay [6]. Further, the growth in [7] was 99.1%; in assay [8] it was 136%; in [9], 91.9%; in assay [10], 70.7%.
As to `O=C(Nc1ccc(Cl)cc1)N1NC(c2ccc(Cl)cc2)C=C1c1ccccc1` (stereo not given), the growth is 99.5% in assay [1]; 97% in assay [2]; 124% in assay [3]; 91.5% in assay [4]; 97% in assay [5]; 95.3% in assay [6]. Further, the growth in assay [7] was 103%; in assay [8] it was 123%; in assay [9], 115%; in [10], 94%.
On to `O=C1OCC2=C1C(c1cccc(Cl)c1)c1cc3c(cc1N2CCO)OCO3` (stereo not given), for which the growth in assay [1] is 22.4%; in assay [2], 25.1%; in [3] it was 31.2%; in [4], 64.5%; in assay [5] it was 19.4%; in [6] it was 44%. Also, the growth in [7] is -50.6% (active); in assay [8], -5.17% (active); in [9], -11% (active); in [10], 62.6%.
With `CS(=O)(=O)Nc1ccc(Nc2c3ccccc3nc3cc(N)ccc23)cc1`, the growth in [1] is 21.6%; in assay [2] it was 24.8%; in assay [3] it was 56.6%; in [4], 43.2%; in assay [5] it was 32%; in assay [6], 37.5%. For the same molecule, the growth in assay [7] is 15.3%; in [8], 23.7%; in assay [9] it was 96.5%; in [10], -14.5% (active).
Regarding `COc1cc(-c2cc(C(=O)N3CCN(C(=O)c4ccccc4NCc4cccs4)CC3)nc3cc(-c4ccccc4)nn23)cc(OC)c1OC`, the growth was 75.2% in assay [1]; 90% in assay [2]; 86.6% in assay [3]; 89.4% in assay [4]; 86.7% in [5]; 36.6% in [6]. Also, the growth in assay [7] is 9.27% (active); in [8], 85.7%; in assay [9] it was 52.6%; in [10], 79.6%.
`Cc1ccc(NC(=O)Nc2nc3ccccc3s2)cc1NC(=O)Nc1nc2ccccc2s1`: the growth was 42.8% in assay [1]; 50.4% in assay [2]; 104% in assay [3]; 82.3% in assay [4]; 95.8% in [5]; 53.6% in assay [6]. In addition, the growth is 96.2% in assay [7], 77.3% in assay [8], 91.7% in assay [9] and 80.6% in [10].
For the molecule `FC(F)(F)c1ccc2nc(-c3nc(-c4ccccc4)n4ccccc34)[nH]c2c1`, the growth in assay [1] was 51.6%; in assay [2], 17.3%; in [3], 85.6%; in assay [4], -3.4% (active); in assay [5] it was 52.8%; in [6] it was 67.7%. Also, the growth in assay [7] is 79.1%; in assay [8] it was 103%; in assay [9], 44.4%; in assay [10], 48.3%.
Turning to `COc1cc2nc(Nc3cccc(NC(C)=O)c3)nc(N)c2cc1OC`, the growth in assay [1] is 55.7%; in [2] it was 99%; in [3], 117%; in [4], 107%; in assay [5], 118%; in [6], 26.8%. Also, the growth is 111% in assay [7], 95.7% in assay [8], 149% in assay [9] and 90.1% in [10].
